PubChem BioAssay AID430 (Sanford-Burnham Center for Chemical Genomics, 2006)
The whole screen tested about 63,000 compounds, of which about 1,100 (1.7%) were called active. Cut-off read from the data, not from the text of the source: active = cytotoxicity above about 50%; inactive = the rest. The list comes from a sample in which actives are over-represented; it also holds similar structures and randomly drawn compounds. Entries with a potency or affinity are not part of this list.

Assay: cytotoxicity in HPDE-C7 cells, cell-based, fluorescence, HTS (AID 430);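 note: cells exposed to compound for 48 hours before viability readout; 0% = vehicle and 100% = reference cytotoxic drug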
Conditions: HPDE-C7 pancreatic duct cells viability, at 10 µM, hits give high values
In the case of `C=CCn1c(N)c(C(=O)NCc2ccco2)sc1=S`, the cytotoxicity is reported as 2.4% (inactive). In the case of `O=C(NCc1ccco1)C1CCN(S(=O)(=O)c2ccc(-n3cnnn3)cc2)CC1`, the cytotoxicity is reported as -7.4% (inactive). For `CCNC(=O)CSc1nc2ccccc2c(=O)n1OC`, the cytotoxicity was -1% (inactive). With `NC1=NC(c2cn(-c3ccccc3)nc2-c2cccs2)n2c(nc3ccccc32)N1` (centres undefined) the cytotoxicity was 54.9% (active). For `CCC(=O)Nc1nnc(-c2ccco2)o1`, the cytotoxicity was -23.7% (inactive). With `CN(CC(O)COc1ccc(OCC(O)CN(C)C2CCCCC2)cc1)C1CCCCC1` (centres undefined) the cytotoxicity was 7.7% (inactive). For `COc1ccc(NC(=O)c2cc3n(n2)C(C(F)(F)F)CC(c2ccc4c(c2)OCO4)N3)cc1OC` (centres undefined), the cytotoxicity was 63.9% (active). In the case of `Cc1cc(C)c2ccc(N)nc2c1O`, the cytotoxicity is reported as 111% (active). For `O=C(CN(C(=O)CNC(=O)c1ccco1)c1ccc2c(c1)OCO2)NC1CCCCC1`, the cytotoxicity was -31.1% (inactive). For `CCCn1c(=O)c(C(=O)NCc2ccccn2)c(O)c2ccccc21`, the cytotoxicity was -12.9% (inactive). With `CCCc1[nH]n(-c2nc3ccccc3s2)c(=O)c1C=NCCN1CCOCC1` the cytotoxicity was 8.6% (inactive). With `CCCOc1ccc(C2C(=O)N(C3CCCCC3)CC(=O)N2CCC)cc1OC` (centres undefined) the cytotoxicity was -24.3% (inactive). In the case of `FC(F)(F)c1cc(-c2ccco2)nc(-n2nc(C(F)(F)F)cc2C2CC2)n1`, the cytotoxicity is reported as 5.7% (inactive). With `Cc1nc(NCc2ccco2)c2c3c(sc2n1)CCC3` the cytotoxicity was 56.1% (active). With `O=C(NC1CCCCC1)NC1(C(=O)NCCCN2CCOCC2)CCCCC1` the cytotoxicity was -1.8% (inactive). For `CC(=O)N1CCc2cc(S(=O)(=O)NC(CC(C)C)C(=O)Nc3cc(C)ccn3)ccc21` (centres undefined), the cytotoxicity was -6.7% (inactive). In the case of `Cn1c(CNc2ccccc2)nc2ccccc21`, the cytotoxicity is reported as -11.4% (inactive). With `COc1cccc(OC)c1-c1nn2c(-c3ccccc3Cl)nnc2s1` the cytotoxicity was 19.8% (inactive). For `Cc1ccc(S(=O)(=O)C2(C(=O)N3CCCCCC3)CC2)cc1`, the cytotoxicity was 6% (inactive). For `CCCCOC(=O)Cn1c(=O)c2c(nc(Br)n2Cc2ccccc2)n(C)c1=O`, the cytotoxicity was -12.6% (inactive). For `O=C(Nc1ccc2oc(-c3ccccc3)nc2c1)c1cccnc1`, the cytotoxicity was 18.1% (inactive). For `COc1ccc(Br)cc1C(=O)Nc1cccc(NC(=O)c2ccco2)c1`, the cytotoxicity was 42.6% (inactive). For `Cn1c(NCCO)nc2c(c1=O)C1(CCCCC1)Cc1ccccc1-2`, the cytotoxicity was 8.3% (inactive). For `O=S(=O)(c1ccc2c(c1)nc1n2CCC1)N1CCOCC1`, the cytotoxicity was 30.9% (inactive). For `N#CC1=C(SCC(=O)NC23CC4CC(CC(C4)C2)C3)NC(=O)C(C#N)C12CCCCC2` (centres undefined), the cytotoxicity was 49.7% (inactive). For `Cc1ccc2[nH]c3c(N4CCOCC4)ncnc3c2c1`, the cytotoxicity was 5.1% (inactive). In the case of `CCOC1(NC(=O)c2ccccc2)C(C)=CC(=O)C=C1C`, the cytotoxicity is reported as -9.8% (inactive). With `Cc1cc(=O)[nH]c(SCC(=O)NCc2ccco2)n1` the cytotoxicity was -38.4% (inactive). In the case of `O=C(O)CCC(=O)N1CCc2cc(S(=O)(=O)NC3CCCc4ccccc43)ccc21` (centres undefined), the cytotoxicity is reported as 3.4% (inactive). For `COC(=O)c1c(NC(=O)c2ccc(Br)s2)sc2c1CCC2`, the cytotoxicity was 53.5% (active). In the case of `O=C(Nc1ccc(N2CCOCC2)c(Cl)c1)c1c(F)c(F)c(F)c(F)c1F`, the cytotoxicity is reported as 54.5% (active). With `O=C(c1cc(S(=O)(=O)N2CCOCC2)ccc1F)N1CCN(Cc2ccccc2)CC1` the cytotoxicity was -2.7% (inactive). For `Cc1cccc2cc(CN(CC3CCCO3)C(=O)NC3CCCCC3)c(=O)[nH]c12` (centres undefined), the cytotoxicity was -7.6% (inactive). For `Cc1ccc(OC(=O)CCC(=O)N2CCc3ccccc32)cc1`, the cytotoxicity was 4% (inactive). With `Cc1cccc(OCCc2nnc(N)s2)c1C` the cytotoxicity was -15.8% (inactive). In the case of `CCOc1c(OC)cccc1C1CC(=O)Nc2cc(OC)c(OC)cc21` (centres undefined), the cytotoxicity is reported as 7.3% (inactive). With `O=C(Nc1cccc(-c2nnc(-c3ccccc3)o2)c1)c1ccco1` the cytotoxicity was -6.9% (inactive). In the case of `COc1ccc(NC(=O)c2cc(-c3cc(C)cc(C)c3O)n[nH]2)cc1Cl`, the cytotoxicity is reported as 59.6% (active). With `Cc1cc(O)c(-c2cc(C(=O)Nc3ccc(S(=O)(=O)N4CCOCC4)cc3)[nH]n2)cc1C` the cytotoxicity was 1% (inactive). With `Cc1csc(NC(=O)CSc2nc(C)nc3c2c(=O)n(C)c(=O)n3C)n1` the cytotoxicity was -1.2% (inactive). In the case of `Clc1ccc(Cn2ncc3c(NCc4ccco4)ncnc32)c(Cl)c1`, the cytotoxicity is reported as 51.5% (active). With `O=C(O)c1ccc(CN2C(=O)CSC2=S)cc1` the cytotoxicity was 19.2% (inactive). With `CC(C)(C)N1C(=O)Cc2c1nc(N)c1c(N)nc(N3CCCCC3CO)c(C#N)c21` (centres undefined) the cytotoxicity was 54.6% (active). In the case of `O=C(NCCOC(=O)c1ccc(Cl)c(S(=O)(=O)N2CCCCC2)c1)c1ccncc1`, the cytotoxicity is reported as -9.8% (inactive). In the case of `Cc1ccc(Cc2c(C)nc3nc(SCC(=O)NCc4ccco4)nn3c2C)cc1`, the cytotoxicity is reported as 61.8% (active). With `CCCCCN=Cc1c(C)[nH]n(-c2nc3ccccc3s2)c1=O` the cytotoxicity was 1.2% (inactive). With `COC(=O)CSc1nnc(CSc2nc(C)cc(C)n2)n1Cc1ccco1` the cytotoxicity was -2.1% (inactive). For `COc1cc(NC(=O)C2CCCC2)c(OC)cc1Cl`, the cytotoxicity was -20.5% (inactive). In the case of `C=CCOc1ccc(/C(O)=C2/C(=O)C(=O)N(CCN3CCOCC3)C2c2ccc(C)cc2)cc1` (centres undefined), the cytotoxicity is reported as -1.1% (inactive). For `COc1ccccc1N1CC(C(=O)OCC(=O)c2ccc(F)cc2)CC1=O` (centres undefined), the cytotoxicity was -16.4% (inactive). With `Cc1ccc(F)cc1NC(=O)c1cccc(N(C)C)c1` the cytotoxicity was -10.6% (inactive). In the case of `CCOC(=O)c1sc(NC(=O)c2cc3c(C)nn(-c4ccccc4)c3s2)nc1C`, the cytotoxicity is reported as 4% (inactive). In the case of `CCC1CCCCN1C(=O)COC(=O)c1ccc(S(=O)(=O)N2CCOCC2)cc1` (centres undefined), the cytotoxicity is reported as -5% (inactive). With `Cc1ccc(-c2cc(-c3ccccc3Cl)[nH]n2)c(O)c1` the cytotoxicity was 67.3% (active). For `COc1ccc(N(CC(=O)N2CCc3ccccc3C2)S(=O)(=O)c2c(C)[nH]c(=O)[nH]c2=O)cc1`, the cytotoxicity was -21.6% (inactive). With `COc1ccc(Nc2nc(-c3sc(N)nc3C)cs2)cc1` the cytotoxicity was 46.6% (inactive). For `O=C(O)C1CCCCC1C(=O)Nc1ccc2c(c1)CCC2` (centres undefined), the cytotoxicity was -13.4% (inactive). With `CS(=O)(=O)c1ccc2nc(NC(=O)c3cccs3)sc2c1` the cytotoxicity was -8.3% (inactive). For `O=C(Nc1ccccc1C(F)(F)F)c1cc(-c2cccc(O)c2)on1`, the cytotoxicity was -6.5% (inactive). For `COc1ccc(-c2[nH]ncc2-c2ccc(Cl)cc2)c(O)c1`, the cytotoxicity was 41.2% (inactive). For `Cc1cccc(Nc2nc(-c3ccccn3)cs2)n1`, the cytotoxicity was 0.3% (inactive). For `COc1cccc(OCc2nnc(SCC(=O)OC3CCCCC3)n2C)c1`, the cytotoxicity was -7.5% (inactive). With `COc1cc(OC)cc(C(=O)Nc2ccc(-c3nc4ccccc4o3)cc2)c1` the cytotoxicity was 74.2% (active). With `CN1CCN(CCCNC(=O)c2cc3c(-c4ccc(Cl)cc4)nn(C)c3s2)CC1` the cytotoxicity was 13.3% (inactive). In the case of `O=C(c1cc2ccccc2cc1OCC(O)CN1CCCCC1)N1CCCCC1` (centres undefined), the cytotoxicity is reported as -0.7% (inactive). In the case of `Cc1nn(-c2ccccc2)c2c1C1(C(=O)N(C)c3ccccc31)N(c1ccccc1)C(=O)N2` (centres undefined), the cytotoxicity is reported as -21.2% (inactive). For `CN1CCCN(CC(O)COCc2cccs2)CC1` (centres undefined), the cytotoxicity was 0.9% (inactive). With `Cc1ccccc1OCc1nc(-c2ccc(-n3cccc3)cc2)no1` the cytotoxicity was 62.3% (active). With `COc1cccc(C2CC(=O)Nc3cc4c(cc32)OCCO4)c1OC(C)C` (centres undefined) the cytotoxicity was 27.3% (inactive). For `CC(C)CNc1nc(Oc2ccc(=O)n(C)n2)nc(N2CCOCC2)n1`, the cytotoxicity was -7.6% (inactive). With `CCc1ccc2c(COn3nnc4ccc(S(=O)(=O)N(C)C)cc43)cc(=O)oc2c1` the cytotoxicity was 59.1% (active). With `Cn1cccc1Cc1nnc(SCC(=O)Nc2ccccc2)n1-c1ccc(F)cc1` the cytotoxicity was 0% (inactive). For `COc1ccc(C2NC(=O)c3n[nH]c(C)c32)c(OC)c1` (centres undefined), the cytotoxicity was 4.3% (inactive). In the case of `O=C(c1ccccc1F)N1CCN(c2cccc(C(F)(F)F)c2)CC1`, the cytotoxicity is reported as -5% (inactive). With `O=C(Nc1ccc(F)cc1)C1CCCN(S(=O)(=O)c2cccc3cccnc23)C1` (centres undefined) the cytotoxicity was -10.4% (inactive). With `O=C(O)/C=C/c1ccc(O)c(O)c1` the cytotoxicity was -18.3% (inactive). For `COc1ccc(S(=O)(=O)n2nc(OC(=O)c3ccccc3)cc2N)cc1`, the cytotoxicity was 1.9% (inactive). In the case of `COC(=O)CCC(=O)Nc1sc2c(c1C#N)CCCC2`, the cytotoxicity is reported as -8% (inactive). In the case of `CCOC(=O)CSC1=C(C#N)C(c2ccc(C)s2)CC(=O)N1` (centres undefined), the cytotoxicity is reported as 54.7% (active). For `O=C(Nc1ccc2oc(-c3ccccc3F)nc2c1)c1ccc2c(c1)OCCO2`, the cytotoxicity was 46.2% (inactive). In the case of `CCc1ccc2[nH]c(=O)c(C(c3nnnn3CCOC)N3CCN(c4ccccc4F)CC3)cc2c1` (centres undefined), the cytotoxicity is reported as -22% (inactive). With `CCCc1ccc(Oc2cn[nH]c2-c2ccc(O)cc2O)cc1` the cytotoxicity was 44.2% (inactive). For `CC(=O)Oc1cc2c(C(=O)NCCCN3CCOCC3)c(C)oc2c2ccccc12`, the cytotoxicity was 5.1% (inactive). In the case of `O=C(Nc1cccc(NC(=O)c2ccc(-c3cccc(Br)c3)o2)c1)c1ccco1`, the cytotoxicity is reported as 63% (active). For `CCOC(=O)c1cccc(NC(=O)CSc2nnc(-c3ccncc3)n2CCCOC)c1`, the cytotoxicity was -11.4% (inactive). With `Cc1cccc(Nc2nc(NC(C)C)nc(Oc3ccc(=O)n(C)n3)n2)c1` the cytotoxicity was -11.3% (inactive). With `COC(=O)C1=C(C)NC(C)=C(C(=O)OC)C1c1ccc(OC(=O)c2ccco2)cc1` the cytotoxicity was -0.4% (inactive). For `COc1ccc(-c2noc(C3CCCN(C(=O)c4cccs4)C3)n2)cc1` (centres undefined), the cytotoxicity was -9% (inactive). In the case of `Cc1nc(-c2cn[nH]c2)c2cc(C)oc2n1`, the cytotoxicity is reported as 1.2% (inactive). In the case of `COc1ccc(OC)c(Nc2cc(C)nc3ccccc23)c1`, the cytotoxicity is reported as -3.8% (inactive). For `O=C(c1ccco1)N1CCN(C(=O)N2c3ccccc3Sc3ccccc32)CC1`, the cytotoxicity was 73.2% (active). With `CCOc1ccc2[nH]c(=O)c(CN(Cc3ccco3)C(=O)c3cccc(F)c3)cc2c1` the cytotoxicity was 78% (active). In the case of `CCOC(=O)C1=C(SCC(=O)Nc2ccccc2)NC(=O)C(C#N)C12CCCCC2` (centres undefined), the cytotoxicity is reported as 1.9% (inactive). For `COc1ccc(S(=O)(=O)N2CCN(c3cccc(C)c3C)CC2)cc1`, the cytotoxicity was 2% (inactive). For `Cc1nc(SCC(=O)Nc2c(C)n(C)n(-c3ccccc3)c2=O)n[nH]1`, the cytotoxicity was -18.3% (inactive). With `O=C(COc1cccc(NC(=O)c2ccco2)c1)c1ccc(F)cc1` the cytotoxicity was -13.8% (inactive). For `Cc1cc(Cl)ccc1OCC(=O)N1CC(C)CC(C)C1` (centres undefined), the cytotoxicity was -10.4% (inactive). For `Cc1ccc2nc3ccc(N4CCN(C)CC4)nn3c(=O)c2c1`, the cytotoxicity was -2.8% (inactive). For `Oc1ccc2ccccc2c1C=NC12CN3CCN(CN(C3)C1)C2`, the cytotoxicity was 0.3% (inactive).
